Among all 2,200 compounds or so, about 1,200 (55%) were called active. The set was probably picked from earlier hits. Some of the results follow. Unmarked numbers belong to inactive results. No cut-off is given here; in the data, nearly all actives have IC50 up to about 92 µM.

The nature of this test: counter assay for TAg ATPase ADP read-out – biochemical, ADP-Hunter, fluorescence, counter-screen (AID 2501).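 For inhibition: 0% = enzyme with vehicle and 100% = reference inhibitor wells; higher means more inhibition.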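 Note: purified T antigen ATPase.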 The following applies: series mostly up to 100 µM. A general note: Counterscreens check selectivity or assay interference.
`COc1cc(OC)c(C2CC(=O)N3CN(c4ccc(C)cc4)CSC3=C2C#N)cc1OC` (configuration not stated): the IC50 (in general, the midpoint of a concentration-inhibition curve) was 68 µM (active).
On the same count and under the same terms, then `Fc1cccc(Cl)c1Cn1nnc(-c2ccc(N3CCOCC3)cc2)n1`, with “inactive”.
Still for that read-out and setting: next, `Cc1cc(C)c2c(=O)n(CC(=O)NCCCN3CCN(c4ccccc4F)CC3)sc2n1`: “inactive”; `O=S(=O)(c1ccc(NC(=S)N/N=C/c2ccc(O)c(O)c2)cc1)N1CCOCC1`: 5.94 µM (active).
Still for that read-out and setting: then `O=Cc1sc(=O)n(Cc2cccc(C(=O)O)c2)c1Cl`, with “inactive”.
As to `CCn1c(SCc2ccc(C(=O)Nc3nccs3)cc2)nnc1-c1ccc(NC(C)=O)cc1`, the IC50 entry was “inactive”.
With `NC1=NC(=O)S/C1=C\c1ccc(O)cc1`, the IC50 is 3.6 µM (active).
On the same count and under the same terms, then `CCOC(=O)c1cnc(Nc2nc3ccccc3o2)nc1CSC(=S)N1CCCCC1`, with “inactive”; and `COc1ccc(CNC(=S)N/N=C/c2ccc(O)c(OC)c2)cc1`, with 7.64 µM (active); and `COc1ccc(CCNC(=O)c2cc(-c3ccc4c(c3)OCO4)on2)cc1OC`, with “inactive”.
Same read-out and setting: then `CCCN1C(=O)/C(=C/c2ccc(OCc3ccc(C(=O)O)cc3)c(OC)c2)NC1=S`, with “inactive”.
On the same count and under the same terms, then `O=S(=O)(Nc1cccc(-c2cn3ccsc3n2)c1)c1ccc(F)cc1`, with “inactive”.
Take `O=C1NN(c2ccccc2)C(=O)/C1=C\c1coc2ccc(O)cc2c1=O`: the IC50 is 10.7 µM (active).
Still for that read-out and setting: then `O=S(=O)(Nc1cccc(C(F)(F)F)c1)c1cnc[nH]1`, with “inactive”; and `C=CCN1CCN(C(=O)c2c(-c3ccccc3)noc2C)CC1`, with “inactive”.
The same measure, in the same setting: next, `COc1ccc(NC2SC(=O)N(C)C2=O)cc1` (configuration not stated): 91 µM (active); `CCn1c(C)nc2cc(C(=O)N/N=C/c3ccc(OC)c(O)c3)ccc21`: 3.58 µM (active); `Cc1ccccc1-n1sc2cc(F)ccc2c1=O`: 49.1 µM (active).
In the case of `COc1ccc(-c2nc(O)c3cnccn23)cc1`, the IC50 is 6.67 µM (active).
For the compound `Cc1cc2c(N=O)c(NO)ccc2[nH]1`, the IC50 was 24.4 µM (active).
On the same count and under the same terms, next, `Cc1nc2cc(-c3ccsc3-n3c(C)ccc3C)[nH]n2c(=O)c1Cl`: “inactive”; `CSc1ccc(CCNC(=O)C2CCCN(S(=O)(=O)N3CCOCC3)C2)cc1` (configuration not stated): “inactive”; `OC1CN=C2CCCc3c2n(c2ccc(Cl)cc32)C1` (configuration not stated): “inactive”.
On the same count and under the same terms, then `COc1ccc(CCNc2ccc(C(CC(N)=O)NC(=O)Cc3ccc(Br)cc3)cc2[N+](=O)[O-])cc1` (configuration not stated), with “inactive”; and `CCNC(=O)COC(=O)/C=C/c1cccc(F)c1`, with “inactive”.
On the same count and under the same terms, next, `O=c1oc2cc(O)ccc2c2ccccc12`: 8.47 µM (active); `CCCCNC(=S)N(CCN(C)C)Cc1cc2cc3c(cc2[nH]c1=O)OCCO3`: “inactive”; `COc1ccccc1N/C=C/C(=C(C#N)C#N)N(C)C`: “inactive”.
In the case of `COc1ccccc1NC(=O)COc1ccc(/C=N/n2cnnc2)cc1OC`, the IC50 entry is “inactive”.
Still for that read-out and setting: next, `CNC(=O)CS(=O)CC(=O)Nc1cc(OCCOC)c(Cl)cc1Cl` (configuration not stated): “inactive”.
Regarding `CC(=O)NS(=O)(=O)c1ccc(NC(=S)NC(=O)Cc2ccccc2)cc1`, the IC50 result was “inactive”.
Take `COc1ccc(/C=C2\C(=O)ON=C2c2ccccc2)cc1OC`: the IC50 result is “inactive”.
Take `O=C(O)[C@H]1CCCC[C@H]1C(=O)Nc1ccc(Nc2ccccc2)cc1`: the IC50 was 3.86 µM (active).
The same measure, in the same setting: then `CN(C)c1ccc(NC(=O)Cn2ncn3c(cc4ccccc43)c2=O)cc1`, with 10.4 µM (active); and `COc1ccc(C(=O)/C=C(\C)Nc2ccc(NC(C)=O)cc2)cc1`, with 17.8 µM (active).
Still for that read-out and setting: then `O=C1c2c(O)cc(O)cc2O[C@H](c2ccc(O)c(O)c2)[C@H]1O`, with 5.9 µM (active); and `CCN(CC)c1ccc(/C=C2\C(=O)N(c3nnc(C)c(=O)[nH]3)N=C2C)cc1`, with “inactive”.
Same read-out and setting: then `Cc1cc(NS(=O)(=O)c2ccc(NC(=O)Nc3ccc4c(c3)OCO4)cc2)no1`, with “inactive”; and `O=C(NCc1ccccn1)C1CCN(S(=O)(=O)c2ccccc2)CC1`, with “inactive”; and `CC(=O)Oc1cc(O)c2c(=O)c(OC(C)=O)c(-c3ccc(OC(C)=O)c(OC(C)=O)c3)oc2c1`, with 16.6 µM (active).
In the case of `O=C(c1ccc2ncsc2c1)N1CCN(c2ccc(O)cc2)CC1`, the IC50 is 3.9 µM (active).
As for `OCCNc1nc(Nc2ccc(O)cc2)nc2ccccc12`, the IC50 was 2.57 µM (active).
Still for that read-out and setting: next, `O=C(O)/C=C/C(=O)c1ccc2c(c1)CCc1ccccc1-2`: “inactive”.
The same measure, in the same setting: next, `CC(=O)N(C1=C(Cl)C(=O)c2ccccc2C1=O)c1ccc(C(=O)O)cc1`: “inactive”; `O=C(COc1ccc([N+](=O)[O-])cc1)NNC(=O)Nc1ccc([N+](=O)[O-])cc1`: “inactive”; `O=C(NCc1ccco1)C1CC(=O)N(c2ccc(O)cc2)C1` (configuration not stated): 6.48 µM (active).
Same read-out and setting: then `Oc1ccc(-c2nc3ncccn3c2Nc2ccc3c(c2)OCO3)cc1`, with 5.13 µM (active); and `O=S(=O)(Nc1ccc2c(c1)nc1n2CCOC1)c1ccccc1`, with “inactive”; and `CCOC(=O)c1c(NC(=O)/C=C/C(=O)O)sc(C)c1-c1ccc(C(C)(C)C)cc1`, with “inactive”.
Regarding `CSc1nc(Cl)cc(Nc2ccc(O)cc2)n1`, the IC50 is 11.3 µM (active).
In the case of `COc1cc(/C=N/N=C2/C(=O)Nc3ccccc32)ccc1O`, the IC50 was 4.52 µM (active).
On to `O=C(CN1C(=O)/C(=C/c2ccco2)SC1=S)NC1CCS(=O)(=O)C1` (configuration not stated), for which the IC50 is 35.1 µM (active).
On the same count and under the same terms, next, `O=C(O)CC(CCc1ccccc1)OC1OC(CO)C(O)C(O)C1O` (configuration not stated): “inactive”; `CN=c1scc(C)n1/N=C/c1ccc(O)cc1O`: 3.58 µM (active); `Cc1ccc(C2=NOC(=O)/C2=C\c2ccc(C)o2)cc1`: “inactive”.
`CCN=C(Nc1ccc2c(c1)OCO2)SC1CC(=O)N(c2ccc(OC)cc2)C1=O` (configuration not stated): the IC50 result was “inactive”.
Same read-out and setting: then `O=C(O)CCNc1ccc(NCCC(=O)O)c2c1C(=O)c1ccccc1C2=O`, with 7.52 µM (active); and `Oc1ccccc1C(=S)N1CCCCCC1`, with 13.9 µM (active).
Turning to `CSc1cccc(NC(=O)CN2C(=O)c3ccccc3S2(=O)=O)c1`, the IC50 entry was “inactive”.
For `CCOc1cc2[nH]c(=O)n(Cc3ccc(C(=O)NCCCN4CCCC4=O)cc3)c(=O)c2cc1OCC`, the IC50 result was “inactive”.
On the same count and under the same terms, then `CC(=O)c1cccc(S(=O)(=O)N2CCCC(c3nc(-c4ccc(C)o4)no3)C2)c1` (configuration not stated), with “inactive”.
Still for that read-out and setting: next, `Cc1ccc(-c2nnc(Nc3ccc(O)cc3)c3ccccc23)cc1S(=O)(=O)NCCO`: 5.63 µM (active).
Still for that read-out and setting: then `CN1CCc2cccc3c2[C@H]1Cc1ccc(O)c(O)c1-3`, with “inactive”; and `Cn1cccc1/C=N/N1CCN(c2ccccn2)CC1`, with 7.28 µM (active); and `N=C1/C(=C\c2coc3ccc(O)cc3c2=O)C(=O)N=C2SC=CN12`, with 84.9 µM (active).
As to `Cc1nonc1C1CCCN1C(=O)c1cc(COc2ccc(F)cc2F)on1` (configuration not stated), the IC50 result is “inactive”.
On to `COc1ccc(N2C3=C(CC4=C2CCCC4=O)C(=O)CCC3)cc1`, for which the IC50 result is “inactive”.
Still for that read-out and setting: then `COc1cc2c(cc1OC)-c1cc(Nc3ccc(N(C)C)cc3)nc(=O)n1CC2`, with 1.76 µM (active); and `Cc1ccsc1C(=O)N1CCCC(CCC(=O)N2CCN(c3ccccn3)CC2)C1` (configuration not stated), with “inactive”; and `Cc1ccc(C2(CCNCc3ccco3)CCOC(C(C)C)C2)cc1` (configuration not stated), with “inactive”.
Still for that read-out and setting: next, `CCN(CC)c1ccc(NC(=O)c2cccnc2)c(C)c1`: 6.37 µM (active); `Cc1cc(=O)c2ccccc2s1`: “inactive”.
Same read-out and setting: next, `CCCCOC(=O)Nc1ccc(N(C)C)cc1`: 4.65 µM (active); `CSS(=O)(=O)c1cccc2cccnc12`: “inactive”.
As for `O=C(O)c1cc(S(=O)(=O)Nc2ccc3oc(=O)sc3c2)ccc1O`, the inhibition (commonly the share of the control response that was lost under treatment) is 13.4% [at 50 µM].
Regarding `COc1cc(/C=N/N=C2/C(=O)Nc3ccccc32)cc(OC)c1O`, the IC50 is 5.67 µM (active).
In the case of `Nc1nc(-c2cccs2)c(NC(=O)c2ccccc2)s1`, the IC50 was 10.4 µM (active).
On the same count and under the same terms, then `CCn1cc(CN2CCC(n3nccc3NC(=O)c3ccccc3OC)CC2)cn1`, with “inactive”.
With `COC(=O)/C=C/C(=O)Nc1ccc(O)c(Cl)c1`, the IC50 is 6.19 µM (active).
Still for that read-out and setting: then `COc1cc(/C=N/NC(=O)c2c(-c3ccccc3)noc2C)ccc1O`, with 4.78 µM (active); and `CCOCCCn1c(SCC(=O)Nc2cc(OC)ccc2OC)nc2ccccc2c1=O`, with “inactive”.
On the same count and under the same terms, then `CCOC(=O)c1c(C)[nH]c(C)c1C(=O)CSc1nc2ccccc2[nH]1`, with “inactive”; and `CC(=O)Nc1ccc(NC(=O)C(C)N2CCN(S(=O)(=O)c3ccc(C)cc3)CC2)cc1` (configuration not stated), with “inactive”.
The same measure, in the same setting: then `O=C(O)CC(C(=O)O)N1C(=O)/C(=C/C=C/c2ccco2)SC1=S` (configuration not stated), with “inactive”.
For the compound `COc1cc(/C=C(\C#N)C(=O)N2CCCCC2)ccc1O`, the IC50 was 5.73 µM (active).
With `CCOC(=O)c1c(NC(C)=O)sc2c(O)c(Br)cc(Br)c12`, the IC50 was 28.4 µM (active).
On the same count and under the same terms, then `Brc1ccc(-c2n(-c3ccccn3)c3ccccc3[n+]2-c2ccccn2)cc1`, with “inactive”; and `CCOc1ccc(N2Nc3n[nH]c(N)c3N2)cc1`, with 5.65 µM (active).
Same read-out and setting: next, `C=CCn1c(SCC(C)=O)nc2scc(-c3ccco3)c2c1=O`: “inactive”; `COc1cc(/C=N/N2C(=O)C3C4C=CC(CC4)C3C2=O)ccc1O` (configuration not stated): 5.67 µM (active); `CCOC(=O)c1c(C)c(C(=O)Nc2ccc(N(C)C)cc2)c(C)n1CC`: 10.6 µM (active).
Still for that read-out and setting: next, `CCS(=O)(=O)c1nc(S(=O)(=O)c2ccc(Cl)cc2)c(NCc2ccccn2)s1`: “inactive”.
Take `O=C(O)Cc1c[nH]c2cccc(O)c12`: the IC50 was 34.4 µM (active).
On the same count and under the same terms, next, `O=C(CCN1C(=O)/C(=C\c2ccco2)SC1=S)Nc1ccc(C(=O)O)c(O)c1`: “inactive”; `O=C(c1ccco1)N1CCCC(Nc2ccc3c(c2)OCCO3)C1` (configuration not stated): 13.5 µM (active).
Still for that read-out and setting: next, `CCN(CC)CCNC(=O)CCCCn1c(=S)[nH]c2c([nH]c3ccc(OC)cc32)c1=O`: 4.99 µM (active).
Same read-out and setting: next, `CC(C)(C)OC(=O)N/N=C/c1ccc(N2CCOCC2)s1`: 8.25 µM (active); `CCOc1ccc2ccccc2c1C(=O)N[C@@H]1C(=O)N2[C@@H]1SC(C)(C)[C@@H]2C(=O)O`: “inactive”; `O=C(COc1cccc(C(F)(F)F)c1)N1CCN(c2ccc(O)cc2)CC1`: 15.1 µM (active).
As for `O=C1C=CC(=O)N1c1ccc(O)cc1`, the IC50 entry is “inactive”.
Still for that read-out and setting: next, `CN1C(=O)/C(=C/c2ccc(-c3ccccc3[N+](=O)[O-])o2)SC1=Nc1ccc(Cl)c(C(=O)O)c1`: 92.5 µM (active); `Cc1cc(C)c2c(=O)n(CC(=O)Nc3cccc(Cl)c3C)sc2n1`: “inactive”.

The values are drawn from PubChem BioAssay AID2501 (Southern Research Specialized Biocontainment Screening …, 2010).
